High-throughput results (PubChem)
This is a sample that favours compounds with a hit; in the whole collection about 3.3% have one here.
14-3-3 Bad PPI: disrupts binding of bovine 14-3-3 zeta to phospho-Bad peptide; P63103; 220,000 compounds, 0.71% hits; TR-FRET 14-3-3zeta/Dy647-pBad peptide displacement, 1 h; inhibition, % at 21.7 µM;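 active means inhibition above about 70%, limit read from the data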
Target sequence (P63103 whole entry, looked up): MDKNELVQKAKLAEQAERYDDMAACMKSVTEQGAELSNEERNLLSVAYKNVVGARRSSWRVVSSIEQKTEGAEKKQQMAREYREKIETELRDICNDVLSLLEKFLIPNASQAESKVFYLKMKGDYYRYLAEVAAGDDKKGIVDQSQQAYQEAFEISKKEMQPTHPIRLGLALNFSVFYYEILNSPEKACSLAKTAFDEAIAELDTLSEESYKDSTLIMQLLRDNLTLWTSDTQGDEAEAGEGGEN
p47phox inh: blocks human p47phox regulatory protein of NADPH oxidases. 220,000 compounds, 0.53% hits. p47phox/p22phox peptide binding, fluorescence polarization, 2 h. P14598. inhibition, % at 24.7 µM
Mcl1 Bid PPI: Mcl-1/Bid interaction inhibition | TR-FRET Mcl-1/Bid-Dy647 peptide binding, 1536-well | AID 1021 | inhibition, % at 21.7 µM | 220,000 compounds, 0.97% hits | Q07820;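 active means compounds that cut the binding signal by more than half at the single screening dose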;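 further: His-tagged Mcl-1 with europium anti-His antibody binding Bid BH3 peptide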
Target sequence (Q07820 whole entry, looked up): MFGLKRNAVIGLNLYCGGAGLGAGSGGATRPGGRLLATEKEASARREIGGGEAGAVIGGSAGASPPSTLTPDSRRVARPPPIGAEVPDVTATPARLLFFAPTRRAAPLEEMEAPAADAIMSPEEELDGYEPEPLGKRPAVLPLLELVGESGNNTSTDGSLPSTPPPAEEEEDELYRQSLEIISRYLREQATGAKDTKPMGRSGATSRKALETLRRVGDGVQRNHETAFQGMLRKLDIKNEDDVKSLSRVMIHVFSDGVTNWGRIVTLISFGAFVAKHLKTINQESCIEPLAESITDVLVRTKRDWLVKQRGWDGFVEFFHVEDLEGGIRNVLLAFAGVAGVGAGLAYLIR
Mcl-1 Bim block: inhibitors of Bim-Mcl-1 interaction, human | inhibition, % at 10 µM | Q07820 | AID 1009 | Bead-based flow cytometry, Bim peptide-Mcl-1 binding | 190,000 compounds, 0.1% hits; in the data active means inhibition above about 40%
eIF4E 4G PPI: eIF4E/eIF4G interaction inhibition in translation initiation; 220,000 compounds, 0.37% hits; AID 782; TR-FRET eIF4E-eIF4GI(517-606) binding, 2 h; inhibition, % at 21.7 µM
Mcl1 Noxa PPI: Mcl-1/Noxa interaction inhibition. TR-FRET Mcl-1/Noxa peptide binding, 2 h. inhibition, % at 21.7 µM. 220,000 compounds, 1.5% hits. AID 1022;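 active means compounds that cut the protein-peptide binding signal by more than 50% relative to plate controls in a single-dose test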;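 further: His-tagged Mcl-1 with rhodamine Noxa BH3 peptide and terbium anti-His antibody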
Large screens that a line does not name were inactive; [ ] = dose if it differs, or a comment.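 How the source made its calls, unless noted: active means inhibition above about 30% (limit read from the data); inactive means the rest.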

Nc1nnc(SCC(=O)c2cccc([N+](=O)[O-])c2)s1	none
O=S(=O)(c1ccc(Cl)cc1)N1CCN(C2CCCCCC2)CC1	none
CCCCCC(=O)NC(=S)Nc1ccc2oc(=O)ccc2c1	Mcl1 Noxa PPI 56
O=C(CNc1ccccc1)N/N=C/c1c[nH]c2ccccc12	none
CCC(C)NCCOCCOc1ccc(Br)cc1 (centres undefined)	none
COCCCNCCCOc1ccc(C(C)(C)c2ccccc2)cc1	none
CCN(CC)C(=O)CC(c1cc(OC)c(OC)c(OC)c1)c1c(OC)cc(OC)c2c(-c3ccccc3)cc(=O)oc12 (centres undefined)	eIF4E 4G PPI 34.5, Mcl1 Noxa PPI 96.1 (no result: Mcl-1 Bim block)
CCOC(=O)C1(CC2CC2)CCN(C(=O)c2cccnc2C)CC1	none
CCCCc1[nH]nc2c1C1(C(=O)N(CC)c3ccccc31)C(C#N)=C(N)O2 (centres undefined)	Mcl1 Noxa PPI 106
COc1ccc(CN2CCN(C(=O)c3cc(OC)c(OC)c(OC)c3)CC2)cc1OC	none
CCOc1ccc(C(=O)Nc2cc(-c3nc4ccccc4[nH]3)ccc2C)cc1[N+](=O)[O-]	14-3-3 Bad PPI 75
COc1ccc(-c2noc(CSc3nc(-c4ccccc4)cc(=O)[nH]3)n2)cc1	none
O=c1nc(SCc2cccc(C(F)(F)F)c2)nc2ccccn12	none
CC(Sc1nnnn1-c1ccc(Cl)cc1)C(=O)NCC(=O)Nc1ccc(F)c(F)c1F (centres undefined)	none
COC(=O)c1ccc(Sc2ccccn2)c([N+](=O)[O-])c1	Mcl1 Bid PPI 55
COc1ccc(OC)c(/C=N/NC(=O)c2cc(-c3ccc(C)o3)nc3ccccc23)c1	p47phox inh active
COC(=O)c1sccc1NC(=O)CC1C(=O)NCCN1C(=O)c1ccc(N(C)C)cc1 (centres undefined)	none (no result: Mcl-1 Bim block)
CN(C)c1ccc(/C=N/NC(=O)c2ccccn2)cc1	none (no result: Mcl-1 Bim block)
O=C(Nc1ccc(N2CCOCC2)cc1)Nc1ccc(Cl)c(Cl)c1	Mcl1 Noxa PPI 82
CN(CCOc1ccccc1)CC(=O)Nc1cccc(Br)c1	14-3-3 Bad PPI 74
N#Cc1ccsc1NC(=O)CSc1nnnn1-c1ccc(O)cc1	Mcl1 Noxa PPI 66 (no result: p47phox inh)
COc1ccc2nc(-c3ccccc3)[nH]c2c1	none
COc1ccccc1N(C)S(=O)(=O)c1ccc(C(=O)OCC(=O)N2CCCCCC2)cc1	none
O=C(Nc1ccc(N2CCOCC2)cc1)c1ccc(S(=O)(=O)N2CCCCC2)cc1	p47phox inh 37
COc1ccc2nc(NC3=NCCC3)sc2c1	none
CCc1ccc(C(=O)/C=C/Nc2ccc(S(=O)(=O)Nc3cnc4ccccc4n3)cc2)cc1	none (no result: Mcl-1 Bim block)
Cc1ccc(-c2csc(NC(=O)C3=NN(c4ccccc4)C(=O)CC3)n2)cc1	none
Cc1ccc2nc(-c3ccc(SCC(=O)Nc4nc(C)cs4)nc3)[nH]c2c1	none
O=C(c1cnc(Cl)c(Cl)c1)N1CCC(Cc2ccccc2)CC1	Mcl1 Noxa PPI 51
COc1ccc(C(=O)CSc2nnc(CN3CCCC3)n2-c2ccc(F)cc2)c(OC)c1	Mcl1 Noxa PPI 52.7
CN(C)S(=O)(=O)c1c(Cl)cccc1Cl	14-3-3 Bad PPI 81.0
Cc1ccc(S(=O)(=O)c2c[nH]c3cc4c(cc3c2=O)OCO4)cc1	none (no result: Mcl-1 Bim block)
O=C(NCc1cccnc1)c1cccc(S(=O)(=O)N2CCCCC2)c1	none
CCOC(=O)CCC(=O)Nc1ccc(S(=O)(=O)N2CCC(C)CC2)cc1	p47phox inh 31
COc1cccc(C(=O)N/N=C/C(Br)=C/c2ccccc2)c1	none
CC(C)C(c1nnnn1CCc1ccccc1)N1CCOCC1 (centres undefined)	14-3-3 Bad PPI 70.5
O=C(N/N=C/c1ccc2c(c1)OCO2)c1ccc2c(c1)OCCO2	none
COC1=C(OC)C(=O)C(CCCCCCCCCCO)=C(C)C1=O	Mcl1 Noxa PPI 54.7
O=C(CSc1n[nH]c(=O)[nH]c1=O)Nc1ccc2c(c1)C(=O)c1ccccc1C2=O	Mcl1 Bid PPI 60.5, Mcl1 Noxa PPI 101.4 (no result: Mcl-1 Bim block)
Cc1ccccc1Cn1c(=O)n(CCC(=O)NCc2ccc3c(c2)OCO3)c(=O)c2ccccc21	p47phox inh 37
CCc1nc(SCC(=O)Nc2ccc3c(c2)OCCO3)c2oc3ccccc3c2n1	p47phox inh 39
CCOC(=O)C1=C(O)/C(=C\c2ccc(CNC(=O)C(=O)Nc3ccccc3)o2)N=C1C	Mcl1 Noxa PPI 95.9
COC(=O)Cn1c(=O)c2c(n(Cc3ccccc3)c1=O)N/C(=C/c1ccc(Br)cc1)C2=O	Mcl1 Noxa PPI 54 (no result: Mcl-1 Bim block)
COc1ccc(C2=CC(=O)C=CC2=O)cc1	p47phox inh 58, eIF4E 4G PPI 41, Mcl1 Noxa PPI 87 (no result: Mcl-1 Bim block)
O=C1NC(c2ccc3c(c2)OCO3)Oc2ccccc21 (centres undefined)	eIF4E 4G PPI 37.3[fluorescence artefact?]
Cc1cc(=O)oc2cc(OCC(=O)N/N=C/c3ccccc3[N+](=O)[O-])ccc12	Mcl1 Bid PPI 63
CC(C)(C)c1[nH]nc2c1C(c1ccc(OC(=O)c3ccco3)cc1)C(C#N)=C(N)O2 (centres undefined)	eIF4E 4G PPI 43
N#Cc1c(NC(=O)c2ccccc2Cl)n(Cc2ccccc2)c2nc3ccccc3nc12	Mcl1 Noxa PPI 70
CCOC(=O)c1cc(C#N)c(C)nc1N(CC)CC	none (no result: Mcl-1 Bim block)
O=[N+]([O-])c1cccc(-c2nc3ccc([N+](=O)[O-])cc3[nH]2)c1	Mcl1 Noxa PPI 58
CCOC(=O)c1c(NC(=O)CSc2ccccc2C(=O)O)sc(C)c1C	none
CCOP(=O)(O)c1ccccc1OCCOCCOc1ccccc1P(=O)(O)OCC	Mcl1 Noxa PPI 53.5
CN(c1nc2nonc2nc1NC1CC1)C1CCOC1 (centres undefined)	none
COCCn1c(=N)c(C(=O)NCCc2ccc(OC)cc2)cc2c(=O)n3cccc(C)c3nc21	none (no result: 14-3-3 Bad PPI, p47phox inh, Mcl1 Bid PPI, eIF4E 4G PPI, Mcl1 Noxa PPI)
CCN1CCN(CCOc2ccccc2-c2ccccc2)CC1	none
COc1ccccc1C(=O)N1CCN(C2CCN(Cc3ccccc3)CC2)CC1	14-3-3 Bad PPI 84
Oc1cc2c(cc1O)[C@@H](c1ccccc1)CNCC2	Mcl1 Noxa PPI 67
CCCCn1c(NC(=O)c2ccccc2Cl)c(C#N)c2nc3ccccc3nc21	none
O=C(Cn1nc(-c2cccc([N+](=O)[O-])c2)c2ccccc2c1=O)NCC1CCCO1 (centres undefined)	none
Cc1ccsc1/C=N/NS(=O)(=O)c1ccc([N+](=O)[O-])cc1	none
O=[N+]([O-])c1cc(/C=N/Nc2nc3ccccc3[nH]2)c(O)cc1O	Mcl1 Noxa PPI 75
CC(NCc1ccc2c(c1)OCO2)C(=O)NC1CCCc2ccccc21 (centres undefined)	Mcl1 Bid PPI 69.3
CCCCN(C(=O)c1ccc(Cl)c([N+](=O)[O-])c1)c1c(N)n(CCC)c(=O)[nH]c1=O	none
N#C/C(=C(/O)COC(=O)CCc1ccc(S(=O)(=O)N2CCOCC2)cc1)c1nc2ccccc2[nH]1	Mcl1 Noxa PPI 62
